According to PubChem BioAssay:
The source made the active and inactive calls. Unless noted, the rule behind the calls is not given here.

What was measured:
[1] = anti-His antibody binders, primary screen, artefact control for SMM control protein annotation, biochemical, small-molecule microarray, 635 nm fluorescence (AID 1128); settings: anti-His Alexa647 antibody binding, higher = more signal;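 note: score merges feature fluorescence with signal-to-noise for each printed compound spot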
[2] = tested on: Human papillomavirus type 1a E7 protein (residues 1-88); assay: HPV1a E7 small-molecule binders, primary screen, biochemical, small-molecule microarray, residues 1-88, 635 nm (AID 1129); settings: small-molecule microarray binding, fluorescence 635 nm; higher = more signal
[3] = biological target: Focal adhesion kinase 1 (Homo sapiens) (UniProt Q05397); assay: small-molecule microarray binders of FAK, primary screen, biochemical, 635/667 nm fluorescence, BSA, DTT (AID 1130); settings: PTK2 binding, 635 nm fluorescence, higher = more signal;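 note: composite of spot emission at 667 nm and signal to noise over triplicate slides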
[4] = tested on: Fibrinogen (Alexa647-labelled); assay: fibrinogen binders on compound microarrays, profiling panel, artefact control for SMM control-protein annotation, biochemical, small-molecule microarray, 635/667 nm fluorescence (AID 1131); settings: fibrinogen-A647 binding fluorescence, higher = more signal;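 note: z-score merges 667 nm fluorescence with per-spot signal-to-noise over triplicate slides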
[5] = biological target: Follistatin (Homo sapiens) (UniProt P19883); assay: follistatin binders on small-molecule microarrays, primary screen, biochemical, small-molecule microarray, 635/667 nm fluorescence (AID 1132); settings: FST binding, 635 nm fluorescence, higher = more signal
[6] = biological target: Fibroblast growth factor 2 (Homo sapiens) (UniProt P09038); assay: FGF2 binders on small-molecule microarrays, primary screen, biochemical, small-molecule microarray, 635/667 nm fluorescence (AID 1133); settings: small-molecule microarray binding, FGF2, fluorescence 635/667; higher = more signal
[7] = mitochondrial membrane potential change in A549 cells, profiling panel, cell-based, JC-1 fluorescence, basal, 24 h, 100 nL (AID 1138); settings: higher = more signal;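 note: A549 lung adenocarcinoma cells under basal conditions with no added stimulus; test concentration not given here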
Lefty1 = Lefty1 binders on small-molecule microarrays, primary screen, biochemical, small-molecule microarray, 635/667 nm fluorescence (AID 1139); settings: small-molecule microarray binding, fluorescence 635/667; higher = more signal
[8] = tested on: wheat germ agglutinin (Triticum aestivum), Alexa647-labelled; assay: wheat germ agglutinin binders on compound microarrays, profiling panel, artefact control for SMM control-protein annotation, biochemical, small-molecule microarray, 635/667 nm fluorescence (AID 1140); settings: WGA-A647 binding, 635 nm fluorescence, higher = more signal;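 note: score merges 667 nm feature emission with signal to noise over triplicate slides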
[9] = biological target: Luciferin 4-monooxygenase (Photinus pyralis) (UniProt P08659); assay: firefly luciferase enzyme inhibitors, primary screen, biochemical, luminescence, purified enzyme, 2006 set (AID 1141); settings: SteadyGlo luminescence, 30 min, higher = more signal, called active from +8 up or from −8 down;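 note: cell-free assay with purified firefly luciferase at 100 ng per well in PBS; test concentration not given here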
[10] = tested on: Wnt5a (protein binding on small-molecule microarray); assay: Wnt5a binders on small-molecule microarray, primary screen, biophysical, 635/667 nm fluorescence (AID 1142); settings: 635 nm fluorescence, higher = more signal;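 note: fluorescence read at 667 nm with signal to noise per printed feature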
[11] = cell viability in Huh7 cells, primary screen, cytotoxicity control for HCV replication inhibitor project, CellTiter-Glo luminescence, basal, 48 h (AID 1143); settings: Huh7 HCV replicon, higher = more signal, called active from +8 up or from −8 down;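 note: Huh7 hepatoma cells carrying a hepatitis C replication reporter with no stimulus; test concentration not given here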
[12] = P. aeruginosa biofilm formation inhibitors, primary screen, PAO1 strain, BacTiter-Glo luminescence, LB-PBS (AID 1144); settings: 12 h, higher = more signal
[13] = CREB reporter modulators without forskolin, primary screen, cell-based, PC12, CRE-LacZ reporter, unstimulated (AID 1145); settings: no forskolin, luminescence, 4.5 h, higher = more signal, called active from +8 up or from −8 down
[14] = CREB reporter modulators under forskolin, primary screen, cell-based, PC12, CRE-LacZ reporter, forskolin-stimulated (AID 1146); settings: luminescence, 4.5 h, higher = more signal, called active from +8 up or from −8 down;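 note: PC12 cells with 6xCRE LacZ reporter stimulated by forskolin 10 µM; beta-galactosidase reporter signal reflecting CREB driven transcription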
[15] = biological target: Streptavidin (Streptomyces avidinii) (UniProt P22629); assay: streptavidin binders on small-molecule microarray, primary screen, artefact control for SMM compound annotation, biophysical, 635/667 nm fluorescence (AID 1147); settings: streptavidin binding, higher = more signal;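 note: signal reflects streptavidin binding to arrayed compounds as a control protein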
[16] = small-molecule binders of probe aInhba, primary screen, biochemical, small-molecule microarray, 635/667 nm fluorescence (AID 1148); settings: higher = more signal;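 note: score merges 667nm spot fluorescence with signal-to-noise for antibody binding to printed compounds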
Torsin-1A (Homo sapiens) [17] = biological target: Torsin-1A (Homo sapiens) (UniProt O14656); assay: torsin A binders from cell lysate, primary screen, small-molecule microarray, wild-type, 635/667 nm (AID 1149); settings: COS7 hTOR1A-WT lysate, 635 nm fluorescence, higher = more signal
Torsin-1A (Homo sapiens) [18] = biological target: Torsin-1A (Homo sapiens) (UniProt O14656); assay: small-molecule binders of mutant TOR1A in lysate, primary screen, cell lysate, small-molecule microarray, COS7 lysate, 635/667 nm fluorescence (AID 1150); settings: COS7 hTOR1A mutant lysate, 635 nm fluorescence, higher = more signal;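 note: score pools 667 nm emission and signal to noise measuring lysate protein binding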
[19] = tested on: Sonic hedgehog protein (Shh); assay: small-molecule binders of Shh protein, primary screen, biochemical, small-molecule microarray, 635/667 nm fluorescence (AID 1151); settings: small-molecule microarray binding, 635 nm fluorescence; higher = more signal;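 note: Shh protein binding to compounds spotted on small-molecule microarray slides; score combines spot fluorescence intensity with signal-to-noise across triplicate slides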

Chain of Streptavidin (Streptomyces avidinii) (P22629 whole entry, looked up): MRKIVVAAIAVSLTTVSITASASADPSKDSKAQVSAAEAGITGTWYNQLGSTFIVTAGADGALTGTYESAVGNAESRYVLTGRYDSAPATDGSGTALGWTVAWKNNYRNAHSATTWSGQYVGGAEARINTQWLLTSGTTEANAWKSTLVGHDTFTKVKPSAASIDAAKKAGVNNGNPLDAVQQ
Chain of Follistatin (Homo sapiens) (P19883 whole entry, looked up): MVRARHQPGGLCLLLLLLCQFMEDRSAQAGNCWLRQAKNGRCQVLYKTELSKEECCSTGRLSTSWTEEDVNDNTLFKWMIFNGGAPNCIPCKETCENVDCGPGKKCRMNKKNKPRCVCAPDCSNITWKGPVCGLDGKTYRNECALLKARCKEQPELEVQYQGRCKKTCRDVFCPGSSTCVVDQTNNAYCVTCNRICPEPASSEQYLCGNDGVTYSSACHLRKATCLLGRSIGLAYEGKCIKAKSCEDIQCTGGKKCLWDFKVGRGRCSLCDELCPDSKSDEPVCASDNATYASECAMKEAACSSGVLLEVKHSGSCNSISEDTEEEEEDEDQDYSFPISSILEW
Chain of Torsin-1A (Homo sapiens) (O14656 whole entry, looked up): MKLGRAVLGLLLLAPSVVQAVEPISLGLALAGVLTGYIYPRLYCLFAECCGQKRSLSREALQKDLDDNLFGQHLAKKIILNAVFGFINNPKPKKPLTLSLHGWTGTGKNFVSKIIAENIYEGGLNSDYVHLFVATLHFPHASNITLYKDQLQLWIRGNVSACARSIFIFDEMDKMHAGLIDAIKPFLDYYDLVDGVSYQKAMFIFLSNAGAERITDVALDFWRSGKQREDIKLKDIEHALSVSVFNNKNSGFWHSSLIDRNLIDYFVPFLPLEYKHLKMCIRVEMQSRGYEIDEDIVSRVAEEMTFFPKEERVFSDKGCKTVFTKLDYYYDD
Chain of Luciferin 4-monooxygenase (Photinus pyralis) (P08659 whole entry, looked up): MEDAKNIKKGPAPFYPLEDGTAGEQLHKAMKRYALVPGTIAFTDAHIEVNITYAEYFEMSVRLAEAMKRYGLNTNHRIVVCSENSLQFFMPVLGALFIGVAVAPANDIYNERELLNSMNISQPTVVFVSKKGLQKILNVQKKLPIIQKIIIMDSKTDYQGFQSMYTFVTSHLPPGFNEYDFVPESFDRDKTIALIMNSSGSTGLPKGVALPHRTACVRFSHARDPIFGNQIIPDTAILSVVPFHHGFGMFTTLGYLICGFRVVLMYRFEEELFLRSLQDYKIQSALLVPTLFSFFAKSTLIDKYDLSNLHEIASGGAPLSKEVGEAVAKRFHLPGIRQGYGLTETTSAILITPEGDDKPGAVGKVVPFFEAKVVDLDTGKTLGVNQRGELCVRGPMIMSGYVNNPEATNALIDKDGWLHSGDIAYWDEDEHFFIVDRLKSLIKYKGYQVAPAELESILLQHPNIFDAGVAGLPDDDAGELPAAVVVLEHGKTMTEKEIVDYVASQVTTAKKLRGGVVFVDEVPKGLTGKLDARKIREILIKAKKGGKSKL
Chain of Fibroblast growth factor 2 (Homo sapiens) (P09038 whole entry, looked up): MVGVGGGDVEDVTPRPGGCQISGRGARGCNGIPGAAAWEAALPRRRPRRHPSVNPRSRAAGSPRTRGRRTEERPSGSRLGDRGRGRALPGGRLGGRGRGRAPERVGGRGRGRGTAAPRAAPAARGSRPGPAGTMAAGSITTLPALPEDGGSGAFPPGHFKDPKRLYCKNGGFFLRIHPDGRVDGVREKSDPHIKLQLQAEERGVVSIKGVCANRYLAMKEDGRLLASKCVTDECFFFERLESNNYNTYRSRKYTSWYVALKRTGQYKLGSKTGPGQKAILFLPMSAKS
Chain of Focal adhesion kinase 1 (Homo sapiens) (Q05397 whole entry, looked up): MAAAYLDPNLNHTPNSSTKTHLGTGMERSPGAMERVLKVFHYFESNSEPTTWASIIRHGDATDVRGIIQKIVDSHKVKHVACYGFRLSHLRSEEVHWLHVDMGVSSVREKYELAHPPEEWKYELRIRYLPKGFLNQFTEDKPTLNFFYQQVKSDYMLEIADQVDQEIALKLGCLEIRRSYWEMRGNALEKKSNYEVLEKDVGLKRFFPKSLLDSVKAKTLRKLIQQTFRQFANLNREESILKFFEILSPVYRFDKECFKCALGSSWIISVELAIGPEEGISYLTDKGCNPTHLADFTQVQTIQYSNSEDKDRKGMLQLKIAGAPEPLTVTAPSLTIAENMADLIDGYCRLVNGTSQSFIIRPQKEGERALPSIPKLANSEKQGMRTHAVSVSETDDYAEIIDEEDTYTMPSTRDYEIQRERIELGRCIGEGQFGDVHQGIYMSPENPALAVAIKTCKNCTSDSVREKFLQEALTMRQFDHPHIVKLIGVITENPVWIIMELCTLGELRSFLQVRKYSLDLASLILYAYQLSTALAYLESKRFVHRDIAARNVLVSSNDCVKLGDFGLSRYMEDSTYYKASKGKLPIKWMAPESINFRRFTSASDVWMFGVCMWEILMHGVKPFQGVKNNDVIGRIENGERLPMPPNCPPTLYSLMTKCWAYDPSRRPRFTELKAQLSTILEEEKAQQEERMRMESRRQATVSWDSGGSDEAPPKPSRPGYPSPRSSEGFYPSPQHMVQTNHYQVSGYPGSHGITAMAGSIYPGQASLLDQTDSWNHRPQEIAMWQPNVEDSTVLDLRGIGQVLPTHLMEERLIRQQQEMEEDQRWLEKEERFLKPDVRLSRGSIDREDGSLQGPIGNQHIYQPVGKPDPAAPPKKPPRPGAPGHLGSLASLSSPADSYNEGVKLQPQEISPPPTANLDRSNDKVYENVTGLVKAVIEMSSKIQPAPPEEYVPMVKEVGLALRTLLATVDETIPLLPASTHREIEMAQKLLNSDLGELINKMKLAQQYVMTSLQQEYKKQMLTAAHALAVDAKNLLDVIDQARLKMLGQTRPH

SMILES	composite z-score [1]	composite z-score [2]	composite z-score [3]	composite z-score [4]	composite z-score [5]	composite z-score [6]	z-score [7]	composite z-score (Lefty1)	composite z-score [8]	z-score [9]	composite z-score [10]	z-score [11]	z-score [12]	z-score [13]	z-score [14]	composite z-score [15]	composite z-score [16]	composite z-score (Torsin-1A (Homo sapiens) [17])	composite z-score (Torsin-1A (Homo sapiens) [18])	composite z-score [19]
CN(C)c1ccc(C(O)C2C=CC3C(=O)N(c4ccccc4)C(=O)C3N2Nc2ccc([N+](=O)[O-])cc2)cc1 (stereo not given)	1.35	1.19	-0.165	0.979	1.01	-0.181	-0.621	0.149	0.623	-0.421 (inactive)	0.0074	-0.619 (inactive)	0.108 (inactive)	0.49 (inactive)	-0.464 (inactive)	0.769	-0.0736	0.603	0.377	-0.13
CC(C)(C)N1CC=CC23O[C@@H]4C=CCCOC(=O)C4[C@H]2C(=O)N(CCO)[C@@H]3C1=O (stereo not given in full)	-0.513	-0.991	-0.541	0.0853	-0.607	0.23	-0.845	-0.551	-0.0465	0.0324 (inactive)	-0.323	0.297 (inactive)	-0.249 (inactive)	-1.44 (inactive)	-0.443 (inactive)	-0.485	-0.237	-0.102	-0.664	1.09
CCC(CC)C(O)C1C=CC2C(=O)N(c3ccccc3)C(=O)C2N1Nc1ccc(C(C)C)cc1 (stereo not given)	0.489	1.22	0.902	0.978	1.01	0.524	-0.202	0.0342	1.08	-1.58 (inactive)	0.578	-0.382 (inactive)	-0.0181 (inactive)	-0.136 (inactive)	-0.156 (inactive)	0.792	-0.0021	0.393	0.41	-0.0854
COc1ccc([Si](C)(C)[C@@H]2[C@@H](CCn3cc([C@H](O)c4ccccc4)nn3)O[C@]3(C(=O)N(Cc4ccc(N5CCC5=O)cc4)c4ccccc43)[C@H]2C)cc1	0.174	-0.304	-0.0467	-0.926	1.31	0.749	1.87	1.05	0.118	-0.325 (inactive)	0.512	-2.65 (inactive)	-1.38 (inactive)	1.03 (inactive)	0.355 (inactive)	-0.105	-0.184	2.13	0.269	2.02
C=CC1c2cc(O)c(OC)cc2CCN1Cc1cc2c(cc1Br)OCO2 (stereo not given)	0.976	-1.38	-0.0181	-0.851	1.27	-0.0941	-1.54	0.504	-0.623	0.0715 (inactive)	-0.158	-5.24 (inactive)	0.0937 (inactive)	0.299 (inactive)	0.962 (inactive)	-0.361	-0.128	1.34	0.587	0.672
C=CC[C@@]1(C(=O)N2CCOCC2)N=C(c2ccc(OCCCO)cc2)O[C@@H]1c1ccccc1CN=[N+]=[N-]	3.06	1.23	0.201	0.905	1.35	1.45	1.97	0.349	0.786	0.0079 (inactive)	0.935	-2.2 (inactive)	0.887 (inactive)	0.204 (inactive)	-0.818 (inactive)	1.28	0.305	0.495	1.46	0.0134
C=CCNC(=O)[C@@H]1[C@H]2C(=O)O[C@H](c3ccccc3)[C@H](c3ccccc3)N2[C@H](c2ccc(O)cc2)[C@@]12C(=O)N(C(=O)OCCOC)c1ccc(C#CC3(O)CCCCCC3)cc12	-0.461	-1.32	-0.365	-2.02	-1.01	-1.93	0.426	-0.624	-0.556	0.779 (inactive)	-1.3	-1.16 (inactive)	-0.53 (inactive)	-1.28 (inactive)	0.142 (inactive)	-1.23	-0.204	-1.68	-1.47	-0.382
C=CCC(OC(C)=O)[C@@H]1[C@@H](N(Cc2cc3ccccc3o2)C(=O)c2ccc(-c3ccccc3)cc2)c2cc(OCCCO)ccc2N1C(=O)c1ccc2ccccc2c1 (stereo not given in full)	0.0895	0.0833	-0.394	0.394	0.874	-0.198	1.26	0.795	0.196	-0.455 (inactive)	-0.0582	-0.282 (inactive)	0.2 (inactive)	1.22 (inactive)	0.655 (inactive)	0.0798	-0.143	0.0664	-0.0892	1.12
[N-]=[N+]=NCc1ccccc1[C@H]1OC(c2ccc(OCCCO)cc2)=N[C@@]1(CCS(=O)(=O)c1ccccc1)C(=O)N1CCCCC1	2.98	1.23	1.12	1.02	1.1	0.227	-1.16	0.53	1.44	-0.844 (inactive)	0.526	-1.56 (inactive)	-0.705 (inactive)	0.0219 (inactive)	-0.709 (inactive)	1.72	0.211	0.827	1.28	0.155
O=C1OCCC/C=C\[C@H]2OC34C=CCN(CCN5CCOCC5)C(=O)[C@H]3N(CCCCCCO)C(=O)[C@@H]4C12 (stereo not given in full)	3.45	0.167	-0.447	-0.613	-0.318	-0.25	1.13	0.337	0.33	-1.05 (inactive)	-0.089	-0.129 (inactive)	-1.18 (inactive)	0.325 (inactive)	-0.0772 (inactive)	-0.215	-0.0791	0.944	-0.404	0.837
